Measurements from the supplement of paper PMC6555819.

Columns and labels:
Test in all cases: PBM binding z-score (relative to random genomic background probes); higher = stronger binding; sequences stand for … in GC…GCGATTGACAGCGTAGAATGAAGG
[1] = tested on: FXR:RXRa (NR concentration 270 nM, RXRa partner concentration 90 nM)
In short: (§1)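 The probes on custom Agilent 4×180K protein-binding microarrays were double-stranded, with 34-nt variable regions bearing direct-repeat seeds, single-nucleotide variants, half-site ablations and random human genomic background sequences. Incubation lasted 1 h with ligand-free nuclear receptor dimers in PBS pH 7.4, 2% milk, 0.02% Triton X-100, 1 mM DTT, 0.2 mg/mL BSA and 0.4 mg/ml salmon testes DNA. Antibodies against each partner (one per run) detected bound dimers, and fluorescence scans were regression-normalized. Binding z-scores take the random background probes as reference.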

[2] = tested on: LXRa:RXRa (NR concentration 270 nM, RXRa partner concentration 90 nM)
In short: as §1

[3] = tested on: LXRa homodimer (NR concentration 270 nM)
In short: as §1

[4] = tested on: LXRb:RXRa (NR concentration 270 nM, RXRa partner concentration 90 nM)
In short: as §1

[5] = tested on: LXRb homodimer (NR concentration 270 nM)
In short: as §1

[6] = tested on: PPARa:RXRa (NR concentration 270 nM, RXRa partner concentration 90 nM)
In short: as §1

[7] = tested on: PPARg:RXRa (NR concentration 180 nM, RXRa partner concentration 90 nM)
In short: as §1

[8] = tested on: PPARg:RXRa 270nM:90nM, anti-RXR (NR concentration 270 nM, RXRa partner concentration 90 nM)
In short: as §1

[9] = tested on: PPARg:RXRa 30nM:10nM, anti-RXR (NR concentration 30 nM, RXRa partner concentration 10 nM)
In short: as §1

[10] = tested on: PPARg:RXRa 90nM:30nM, anti-RXR (NR concentration 90 nM, RXRa partner concentration 30 nM)
In short: as §1

[11] = tested on: PPARg:RXRa DBDmut IVT, anti-RXR (DBD mutation: RXRa K156A/R161A, NR concentration 270 nM, RXRa partner concentration 90 nM)
In short: as §1

[12] = tested on: PPARg:RXRa IVT, anti-PPARg (NR concentration 270 nM, RXRa partner concentration 90 nM)
In short: as §1

[13] = tested on: PPARg DBDmut:RXRa IVT, anti-PPARg (DBD mutation: PPARg1 K132A/R137A, NR concentration 270 nM, RXRa partner concentration 90 nM)
In short: as §1

[14] = tested on: PPARg DBDmut IVT, anti-PPARg (DBD mutation: PPARg1 K132A/R137A, NR concentration 270 nM)
In short: as §1

[15] = tested on: PPARg homodimer (NR concentration 180 nM)
In short: as §1

[16] = tested on: PXR:RXRa (NR concentration 270 nM, RXRa partner concentration 90 nM)
In short: as §1

[17] = tested on: PXR homodimer (NR concentration 270 nM)
In short: as §1

[18] = tested on: RARa:RXR (NR concentration 270 nM, RXRa partner concentration 90 nM)
In short: as §1

[19] = tested on: RARa homodimer (NR concentration 270 nM)
In short: as §1

[20] = tested on: RARb:RXRa (NR concentration 270 nM, RXRa partner concentration 90 nM)
In short: as §1

Row | Sequence | PBM binding z-score [1] | PBM binding z-score [2] | PBM binding z-score [3] | PBM binding z-score [4] | PBM binding z-score [5] | PBM binding z-score [6] | PBM binding z-score [7] | PBM binding z-score [8] | PBM binding z-score [9] | PBM binding z-score [10] | PBM binding z-score [11] | PBM binding z-score [12] | PBM binding z-score [13] | PBM binding z-score [14] | PBM binding z-score [15] | PBM binding z-score [16] | PBM binding z-score [17] | PBM binding z-score [18] | PBM binding z-score [19] | PBM binding z-score [20]
1 | ACTACTAGTTGACTTAGGGCAACCGATACGACGC | 0.249 | 0.17 | 0.195 | 0.0613 | 0.134 | 0.123 | 1.04 | 0.267 | 0.432 | 0.312 | 0.365 | 0.47 | 0.77 | 0.857 | 0.669 | 0.14 | -0.0753 | 0.458 | 0.347 | 0.59
2 | ATCGAAAGGTCGAGGTCAGTATAGAGAAAGGGAA | 5.77 | 4.62 | 1.15 | 4.12 | 1.14 | 5.3 | 4.76 | 5.12 | 2.04 | 4.08 | 0.84 | 3.1 | 1.71 | 1.29 | 3.42 | 4.33 | 1.7 | 4.81 | 2.18 | 5.1
3 | ATCGAAAGGTCGACGAGATGAGTATACACCGTTT | 3.66 | 2.9 | 0.0102 | 2.41 | 0.483 | 4.04 | 2.7 | 2.66 | 1.14 | 1.85 | 0.534 | 1.36 | 1.43 | 1.08 | 1.2 | 2.24 | 0.2 | 2.77 | 0.514 | 3.79
4 | TTACCAGGGTGAAGGTCGTTGATCCCTCTGTAGA | 1.98 | 1.73 | -0.022 | 1.44 | -0.184 | 3.62 | 6.75 | 6.39 | 4.84 | 6.33 | 1.33 | 3.97 | 0.161 | -0.0741 | 1.08 | 1.6 | 0.104 | 1.86 | -0.0972 | 1.69
5 | TCATATAGGTAAACAGGTCAAAGTCCGTAAGTTA | 2.74 | 3.19 | 2.04 | 3.12 | 0.433 | 4.55 | 5.08 | 5.37 | 4.97 | 5.43 | 5.17 | 5.48 | 3.64 | 1.86 | 2.44 | 2.77 | 0.953 | 3.52 | 1.47 | 2.8
6 | CCGACTGGGGCCAGGTTACCATAACGCACAGCCA | 0.0157 | -0.087 | -0.139 | 0.152 | -0.749 | 0.188 | 0.629 | 0.301 | -0.675 | -0.256 | -0.238 | -0.22 | -1.52 | -1.47 | 0.249 | -0.136 | -0.0661 | 0.176 | -0.0137 | 0.996
7 | CGTCCAAGGTCAGACAGGTCAGTGAATGCCGAGT | 5.43 | 4.15 | 1.39 | 3.43 | 0.134 | 4.25 | 2.72 | 3.38 | 0.54 | 1.85 | 2.43 | 2.79 | -0.527 | -0.665 | 2.82 | 4.38 | 6.4 | 4.28 | 0.847 | 4.93
8 | GGAACGAGGGCAAGATGATAGCAGAGTTTGATGG | 0.506 | 0.313 | -0.287 | 0.0342 | -0.415 | 1.25 | 1.39 | 0.84 | 0.0817 | 0.398 | 3.59 | 2.4 | -0.698 | -0.398 | 0.136 | 0.418 | 0.432 | 0.145 | 0.345 | 2.19
9 | TCTTGTAGATGAGCAGGTTAAGAAAGCTGGCCAA | -0.174 | -0.248 | -0.441 | -0.166 | -1.02 | 0.327 | -0.56 | 0.706 | 1.86 | 1.32 | 0.934 | -0.183 | -0.514 | 0.12 | 0.00499 | 0.02 | -0.92 | 0.211 | -0.441 | -0.439
10 | ATCTCTAGGTAAATATAGTTCAGTGAATGCAAAT | 0.614 | 5.89 | 1.51 | 2.5 | 1.12 | 0.691 | 1.16 | 0.903 | 1.13 | 1.05 | 1.8 | 1.91 | 1.61 | 1.65 | 1.19 | 1.38 | 0.957 | 0.923 | 1.21 | 0.851
11 | ACAGACAGGAGAGTGAAGGTAACTCAGCTGGACG | 0.399 | -0.127 | -0.128 | 0.0952 | 0.885 | 0.0627 | 0.928 | 0.616 | 0.213 | 0.343 | -0.0669 | 0.0769 | 0.725 | 0.294 | 0.433 | 0.0985 | 0.114 | 0.228 | 0.297 | 0.198
12 | CCTTACGGGTCACTCCAGGTTATAGCCTCGGAGT | 4.87 | 7.57 | 1.87 | 5.01 | 0.105 | 4.56 | 3.61 | 3.83 | 1.17 | 2.46 | 2.45 | 3.8 | -1.39 | -0.526 | 1.18 | 4.66 | 0.0423 | 3.43 | 0.55 | 3.64
13 | TCATATAAGTAAACAGGTGAAAGTCCGTAAGTTA | 1.27 | 1.25 | 0.422 | 1.2 | 0.0139 | 1.55 | 1.32 | 2.57 | 4.41 | 3.57 | 3.11 | 1.31 | 0.554 | 1.07 | 1.13 | 1.09 | 0.507 | 1.19 | 1.75 | 0.383
14 | TCTGGTAGATCAACAGGAGGTTAAGAAAGATCGA | 0.3 | 1.04 | 0.187 | 0.782 | -0.582 | 1.24 | -0.00962 | 1.19 | 2.17 | 1.82 | 0.912 | 0.0177 | 0.166 | -0.137 | 0.335 | 0.736 | -0.172 | 1.06 | -0.145 | 0.269
15 | AATACACGGTCATCGTAGGCCAGAGTACGCACAG | 1.37 | 3.15 | 2.68 | 0.586 | 0.643 | 0.606 | 1.15 | 0.51 | 0.35 | 0.546 | 0.462 | 1.62 | 0.948 | 0.51 | 0.841 | 0.356 | 0.177 | 0.83 | 0.727 | 2.83
